Screening data as filed in PubChem.
HT1080 IDH1KD tx = HT-1080 IDH1 knockdown cell toxicity (counter line). HT-1080 IDH1 knockdown viability, ATP luminescence, 48 h. Potency, µM (doses to about 46.1 µM), usual class: cytotoxic. 2% of 360,000 active
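% activity derives from luminescence (CellTiter-Glo), normalised to DMSO and no-cell wells. HT-1080-IDH1KD cells, 750/well, had 48 h compound exposure at 37 °C.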
MCF10A rereplic = DNA re-replication induction in MCF 10a cells; MCF 10A DNA re-replication, Hoechst nuclear intensity, 48 h; 2.9% of 350,000 active; Potency, µM (highest dose often 46.1 µM), most hits filed as activators; AID 624296; further: nearly all actives have a fitted effect of over 50% in size
SW480 rereplic = DNA re-replication induction in SW480 cells | 1.8% of 340,000 active | AID 624297 | SW480 DNA re-replication, Hoechst DNA content imaging, 48 h | Potency, µM (highest dose often 46.1 µM), usual class: activators; further: nearly all actives have a fitted effect of over 55% in size
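First, 250 cells per well were seeded. Next, compound or vehicle (23 nL) was pinned in, plates sat 48 hr at 37 C. Finally Hoechst was added for 40 min before fluorescence scanning.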
KB-3-1 tox = kills parental KB-3-1 adenocarcinoma cells. KB-3-1 viability, CellTiter-Glo ATP luminescence, 72 h. Potency, µM (highest dose often 46.1 µM), hits mostly cytotoxic. 1.4% of 400,000 active; further: nearly all actives have a fitted effect of over 60% in size
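Luminescent ATP read-out (CellTiter-Glo) measures survival of drug-naive KB-3-1 cells after 72 h compound exposure at 37 °C. Titration series was screened from lowest to highest concentration, with DMSO vehicle plates as background controls.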
HT1080NT lethal = kills 2HG-producing HT-1080-NT fibrosarcoma cells; HT-1080-NT fibrosarcoma viability, CellTiter-Glo ATP luminescence, 48 h; Potency, µM (top dose mostly 46.1 µM), actives largely listed as cytotoxic; 1.6% of 360,000 active;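 further: NT is the 2HG producing partner of a matched IDH1 knockdown line; nearly all actives have a fitted effect of over 55% in size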
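A 48-hour cytotoxicity screen used HT-1080-NT cells plated 2 hours before compound delivery. ATP-based CellTiter-Glo luminescence measured viability, normalized to DMSO and no-cell controls.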
KB-V1 MDR tox = kills drug-selected multidrug resistant KB-V1 cells; KB-V1 MDR cells viability, CellTiter-Glo, 72 h; Potency, µM (top dose mostly 46.1 µM), most hits filed as cytotoxic; 3.4% of 400,000 active; further: nearly all actives have a fitted effect of over 60% in size
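Following 72 h at 37 degrees C with compound, KB-V1 cell viability was read by CellTiter-Glo luminescence, medium being phenol-red-free DMEM plus 10% FBS; concentration-response parameters came from normalized, curve-fitted qHTS data.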
Numbers stand for hits; [ ] = remark or other dose. Most compounds without a hit are left out; they make up all but 7.9% or so of the library. The call rests on the fitted dose curve; in most records, active means well fitted curve in the direction sought with a large enough effect; inconclusive means small, poorly fitted or top-dose-only effect, or another doubt; inactive means no such curve, though single readings can be large; an effect the other way counts as inactive or inconclusive.

How did COc1cc([N+](=O)[O-])ccc1NC(=O)CC1SC(=Nc2ccc(F)cc2)N(CCC2=CCCCC2)C1=O (stereo unspecified) do in these assays?
HT1080 IDH1KD tx: inactive; MCF10A rereplic: inconclusive; SW480 rereplic: inactive; KB-3-1 tox: 9.2µM; HT1080NT lethal: inactive; KB-V1 MDR tox: inconclusive

What do the screens show for `Cc1cc(Cl)ccc1NC(=O)CN(c1ccccc1Br)S(C)(=O)=O`?
KB-3-1 tox: inactive; KB-V1 MDR tox: inactive

Results for CCCCOC(=O)c1ccc(NC(=O)Cc2coc3ccc(C(C)C)cc23)cc1 ?
KB-3-1 tox: inactive; KB-V1 MDR tox: inactive

What do the screens show for `CCOc1ccc2nc(NC(=O)CSc3nc(SC)ns3)sc2c1`?
HT1080 IDH1KD tx: inactive; MCF10A rereplic: inactive; SW480 rereplic: inactive; KB-3-1 tox: inactive; HT1080NT lethal: inactive; KB-V1 MDR tox: 23µM

What do the screens show for `O=C(Nc1ccsc1C(=O)NC1CCCCC1)c1ccccc1`?
HT1080 IDH1KD tx: inactive; MCF10A rereplic: inactive; SW480 rereplic: inactive; KB-3-1 tox: inactive; HT1080NT lethal: inactive; KB-V1 MDR tox: 4.61µM

What do the screens show for `CC(C)Nc1nc(Nc2ccc(F)cc2)c2sccc2n1`?
HT1080 IDH1KD tx: inactive; KB-3-1 tox: inactive; HT1080NT lethal: inactive; KB-V1 MDR tox: inconclusive

Results for CCC[N+](C)(C)c1ccc(/C=C/c2ccnc3ccccc23)cc1 ?
KB-3-1 tox: 1.64µM; KB-V1 MDR tox: inconclusive

What do the screens show for `Cc1c(C(=O)N2CCc3ccccc3C2)oc2ccc(Br)cc12`?
HT1080 IDH1KD tx: inactive; MCF10A rereplic: inconclusive; SW480 rereplic: inactive; KB-3-1 tox: inactive; HT1080NT lethal: inactive; KB-V1 MDR tox: inactive

How did OC1CCCN(CC(O)COC(c2ccc(F)cc2)c2ccc(F)cc2)C1 (stereo unspecified) do in these assays?
HT1080 IDH1KD tx: inactive; MCF10A rereplic: inactive; SW480 rereplic: inactive; KB-3-1 tox: inactive; HT1080NT lethal: inconclusive; KB-V1 MDR tox: inactive

What do the screens show for `COc1cc(C(=O)NCc2cc(C)nc3ccccc23)cc(OC)c1OC`?
HT1080 IDH1KD tx: inactive; MCF10A rereplic: inactive; SW480 rereplic: inactive; KB-3-1 tox: inactive; HT1080NT lethal: inactive; KB-V1 MDR tox: inactive

What do the screens show for `COc1ccc(N(CC(=O)NC2CCCCCC2)S(=O)(=O)c2c(C)nn(C)c2C)cc1`?
HT1080 IDH1KD tx: inactive; MCF10A rereplic: inactive; SW480 rereplic: inactive; KB-3-1 tox: inconclusive; HT1080NT lethal: inactive; KB-V1 MDR tox: 8.2µM

What do the screens show for `CC(Nc1nc(-c2ccc(F)cc2)cs1)c1nc2cc(Cl)c(N3CCCCC3)cc2n1CCOCCO` (stereo unspecified)?
HT1080 IDH1KD tx: inconclusive; MCF10A rereplic: inactive; SW480 rereplic: inactive; KB-3-1 tox: inconclusive; HT1080NT lethal: inconclusive; KB-V1 MDR tox: inactive

How did COc1ccc(OC)c(NC(=O)C2=C(C)C(=O)OC23CCCCCC3)c1 do in these assays?
KB-3-1 tox: inactive; KB-V1 MDR tox: inactive

How did O=C(Cc1cccc(NC(=O)C2CCCN(C(=O)C3CCCCC3)C2)c1)Nc1ccc(C(=O)N2CCCCC2)cc1 (stereo unspecified) do in these assays?
HT1080 IDH1KD tx: inactive; MCF10A rereplic: inactive; SW480 rereplic: inactive[9.22 µM]; KB-3-1 tox: inactive; HT1080NT lethal: inactive; KB-V1 MDR tox: inconclusive

Results for Cc1oc(-c2ccccc2Cl)nc1CN1CCCC1c1ccc(F)cc1 (stereo unspecified) ?
HT1080 IDH1KD tx: inactive; MCF10A rereplic: inactive; SW480 rereplic: inactive; KB-3-1 tox: inactive; HT1080NT lethal: inactive; KB-V1 MDR tox: inconclusive

What do the screens show for `O=C(Nc1ccc(N2CCN(C(=O)c3ccccc3)CC2)cc1)c1cccnc1`?
HT1080 IDH1KD tx: inactive; MCF10A rereplic: inactive; SW480 rereplic: inactive; KB-3-1 tox: inactive; HT1080NT lethal: inactive; KB-V1 MDR tox: inconclusive

How did O=c1cc(-c2ccccc2)nc2c(Cl)cc(Cl)cn12 do in these assays?
HT1080 IDH1KD tx: inactive; KB-3-1 tox: inactive; HT1080NT lethal: inactive; KB-V1 MDR tox: inactive

What do the screens show for `O=[N+]([O-])c1ccc2nc(C3CCCCC3)[nH]c2c1`?
HT1080 IDH1KD tx: inactive; MCF10A rereplic: inactive; SW480 rereplic: inactive; KB-3-1 tox: inactive; HT1080NT lethal: inactive; KB-V1 MDR tox: inactive

Results for O=C(CCl)NCCCCCCCCCNC(=O)CCl ?
HT1080 IDH1KD tx: 15µM; MCF10A rereplic: inconclusive; SW480 rereplic: inconclusive; KB-3-1 tox: inconclusive; HT1080NT lethal: 16µM; KB-V1 MDR tox: inconclusive

Results for CCOc1ccc2nc(SCC(=O)Nc3ccc4c(c3)OCO4)sc2c1 ?
HT1080 IDH1KD tx: inactive; MCF10A rereplic: inactive; SW480 rereplic: inactive; KB-3-1 tox: inactive; HT1080NT lethal: inactive; KB-V1 MDR tox: 16µM

How did O=C(COC(=O)c1cccc(OC(F)F)c1)Nc1ncccn1 do in these assays?
HT1080 IDH1KD tx: inactive; MCF10A rereplic: inactive; SW480 rereplic: inactive; KB-3-1 tox: inactive; HT1080NT lethal: inactive; KB-V1 MDR tox: inactive

What do the screens show for `COc1cc(-c2cnc3c(NC=O)cc(-c4ccccc4)cn23)cc(OC)c1OC`?
HT1080 IDH1KD tx: inconclusive; KB-3-1 tox: inconclusive; HT1080NT lethal: inconclusive; KB-V1 MDR tox: inactive

What do the screens show for `CCc1ccc(-c2cc3c(=O)n(CC(=O)NCCN4CCCCC4C)nc(C)n3n2)cc1` (stereo unspecified)?
HT1080 IDH1KD tx: inactive; MCF10A rereplic: inconclusive; SW480 rereplic: 18µM; KB-3-1 tox: inconclusive; HT1080NT lethal: inactive; KB-V1 MDR tox: inactive

What do the screens show for `COc1ccc2c(C(=O)NCc3ccc4c(c3)OCO4)c(-c3ccc(S(C)(=O)=O)cc3)sc2c1`?
HT1080 IDH1KD tx: inactive; MCF10A rereplic: inactive; SW480 rereplic: 3.7µM; KB-3-1 tox: inactive; HT1080NT lethal: inactive; KB-V1 MDR tox: inactive

Results for O=C(c1ccc(F)cc1Cl)N(Cc1ccco1)C1CCS(=O)(=O)C1 (stereo unspecified) ?
HT1080 IDH1KD tx: inactive; MCF10A rereplic: inactive; SW480 rereplic: inactive; KB-3-1 tox: inactive; HT1080NT lethal: inactive; KB-V1 MDR tox: inactive

What do the screens show for `COc1ccc(/C=C/C(=O)c2ccc(OC)cc2OC)cc1`?
HT1080 IDH1KD tx: inactive; MCF10A rereplic: 23.7µM; SW480 rereplic: 21.1µM; KB-3-1 tox: inconclusive; HT1080NT lethal: inactive; KB-V1 MDR tox: inconclusive

Results for COc1ccc(-c2cc(C(F)(F)F)n3nc(C(=O)NCCCn4ccnc4)cc3n2)cc1 ?
HT1080 IDH1KD tx: inactive; MCF10A rereplic: 13µM; SW480 rereplic: inconclusive; KB-3-1 tox: inactive; HT1080NT lethal: inactive; KB-V1 MDR tox: inactive
